Bioassay records deposited in PubChem BioAssay by National Center for Advancing Translational Sciences (NCATS).
Compounds with a hit are over-represented: about 8.9% of the library has one in this group of screens.
SW480 rereplic: A quantitative high throughput screen for small molecules that induce DNA re-replication in SW480 colon adenocarcinoma cells; SW480 DNA re-replication, Hoechst DNA content imaging, 48 h; Potency, µM (titrated, usually from 46.1 µM), without a hit: at the top dose re-replication activation, actives largely listed as activators; 340,000 tested, 1.8% active; AID 624297, 2012; note: potency is the fitted concentration of half-maximal effect; % of control where 0% means no effect; nearly all actives have a fitted effect of over 55% in size
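Treated cells incubate 48 hr (37 C, 5% CO2), are stained 40 min with Hoechst, and nuclear fluorescence is enumerated; a rise in nuclei with high DNA signal marks re-replication.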
KB-V1 cytotox: qHTS assay for MDR1-selective chemotherapeutics: Primary screen using the drug-selected MDR subline cells KB-V1; KB-V1 MDR cells viability, CellTiter-Glo, 72 h; Potency, µM (series often up to 46.1 µM), hits mostly cytotoxic; 400,000 tested, 3.4% active; AID 1347076, 2019; note: potency is the fitted concentration of half-maximal effect; % is set by controls: 0 for no effect and ±100 for the full control effect; nearly all actives have a fitted effect of over 60% in size
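Cytotoxicity toward P-gp-expressing KB-V1 cells was determined as loss of CellTiter-Glo luminescence after 72 h at 37 degrees C. Compounds were tested in quantitative HTS format across a concentration range, with curves fitted to normalized data.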
D3 ag: qHTS of D3 Dopamine Receptor Agonist: qHTS | D(3) dopamine receptor (Homo sapiens), P35462 | D3R DiscoveRx beta-arrestin cells, luminescence, 90 min | max activation, % | 410,000 tested, 0.58% active | AID 652048, 2013; in the data active = max activation above about 30%; note: 0% is about no effect
Target sequence (P35462 whole entry, looked up): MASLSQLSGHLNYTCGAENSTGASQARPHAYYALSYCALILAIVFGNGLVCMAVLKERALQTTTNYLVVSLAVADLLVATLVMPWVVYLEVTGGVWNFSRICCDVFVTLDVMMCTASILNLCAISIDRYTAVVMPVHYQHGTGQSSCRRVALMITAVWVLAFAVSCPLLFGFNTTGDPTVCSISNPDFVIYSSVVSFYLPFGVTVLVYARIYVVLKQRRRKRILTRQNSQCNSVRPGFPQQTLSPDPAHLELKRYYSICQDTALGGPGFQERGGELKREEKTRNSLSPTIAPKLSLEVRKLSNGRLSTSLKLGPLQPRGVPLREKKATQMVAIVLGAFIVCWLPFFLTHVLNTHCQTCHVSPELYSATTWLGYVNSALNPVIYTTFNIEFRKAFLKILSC
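Agonist-mode cell screen: cells plated at 1500/well and incubated overnight at 37 °C, then exposed to library compounds for 90 min at 37 °C. Detection reagent was added for 30–60 min at room temperature, and luminescence was read.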
MCF10A rereplic: A quantitative high throughput screen for small molecules that induce DNA re-replication in MCF 10a normal breast cells; MCF 10A DNA re-replication, Hoechst nuclear intensity, 48 h; Potency, µM (titrated, usually from 46.1 µM), for the others: at the top dose activity, positive = re-replication, most hits filed as activators; AID 624296, 2012; 350,000 tested, 2.9% active; note: potency is the fitted concentration of half-maximal effect; % of control where 0% means no effect; nearly all actives have a fitted effect of over 50% in size
DRD3 antagonist: qHTS of D3 Dopamine Receptor Antagonist: qHTS. D(3) dopamine receptor (Homo sapiens), P35462. D3R cells, DiscoveRx beta-arrestin luminescence, antagonist mode; active compounds read low. max response, negative = inhibition, %. 360,000 tested, 2.5% active; in the data active = max response below about -50%; inconclusive = no clear call, values can overlap the other calls; note: % is set by controls: 0 for no effect and ±100 for the full control effect
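Cells expressing the human receptor were seeded at 1500 cells/well, incubated overnight at 37 degrees C in 5% CO2, then exposed to library compounds with dopamine controls for 90 minutes at 37 degrees C before luminescent detection.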
KB-3-1 tox: qHTS assay for MDR1-selective chemotherapeutics: Primary screen using the parental adenocarcinoma cell KB-3-1; KB-3-1 viability, CellTiter-Glo ATP luminescence, 72 h; Potency, µM (highest dose often 46.1 µM), most hits filed as cytotoxic; 400,000 tested, 1.4% active; AID 1347075, 2019; note: potency is the fitted concentration of half-maximal effect; % is set by controls: 0 for no effect and ±100 for the full control effect; nearly all actives have a fitted effect of over 60% in size
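Cells are dispensed, compounds pinned in, plates held at 37 °C for 72 h, then CellTiter-Glo is added and luminescence read after 10 minutes. Cell line: parental KB-3-1 in phenol-red-free DMEM, 10% FBS.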
Active calls of the source: *. Unless noted, calls come from the whole dose curve; as a rule, active = well fitted curve in the direction sought with a large enough effect; inconclusive = small, poorly fitted or top-dose-only effect, or another doubt; inactive = no such curve, though single readings can be large; an effect the other way counts as inactive or inconclusive.

CCn1c(SCC(=O)N2CCCc3ccccc32)nc2c1c(=O)n(C)c(=O)n2C was read as SW480 rereplic -3.8%, KB-V1 cytotox 2.91µM*, D3 ag 13.4, MCF10A rereplic 3.2%, DRD3 antagonist 18.2 and KB-3-1 tox inconclusive.
COc1ccccc1N1CCN(C(=O)C2CC2)CC1 was read as SW480 rereplic 11.6%, KB-V1 cytotox inactive, D3 ag -3.7, MCF10A rereplic inconclusive, DRD3 antagonist 0.5 and KB-3-1 tox inactive.
`O=C(Nc1cccc2cccnc12)c1ccc2c(c1)OCCO2` gave SW480 rereplic 0.3%, KB-V1 cytotox 13µM*, D3 ag -18.3, MCF10A rereplic inconclusive, DRD3 antagonist -29.9 and KB-3-1 tox inactive.
Cc1c(Cl)cccc1N=c1c([N+](=O)[O-])nn(-c2ccccc2)n1O was read as SW480 rereplic 1.8%, KB-V1 cytotox inactive, D3 ag 9.0, MCF10A rereplic 18.3%, DRD3 antagonist -10.6 and KB-3-1 tox inactive.
For CC(=O)C1=C(O)C2(C)c3c(O)c(C)c(O)c(C(C)=O)c3OC2CC1=O (stereo not drawn) the results were KB-V1 cytotox 16.4µM*, D3 ag 2.3, DRD3 antagonist 43.0 and KB-3-1 tox inactive.
Screening O=C(Nc1nc2ccccc2s1)c1c(F)cccc1Cl returned SW480 rereplic -52.8%, KB-V1 cytotox inactive, D3 ag 1.1, MCF10A rereplic 16.2%, DRD3 antagonist -14.4 and KB-3-1 tox inconclusive.
Screening COc1ccc(CCNc2ncnc3c2[nH]c2cc(OC)c(OC)cc23)cc1OC returned SW480 rereplic 18.4µM*, KB-V1 cytotox inactive, D3 ag 25.5, MCF10A rereplic 18.4µM*, DRD3 antagonist 23.4 and KB-3-1 tox inactive.
Cc1cc(NC(=O)CSc2nc(-c3cccs3)nc3ccccc23)no1 was read as SW480 rereplic 5.8µM*, KB-V1 cytotox inconclusive, D3 ag -7.1, MCF10A rereplic 14.6µM*, DRD3 antagonist 4.2 and KB-3-1 tox 5.8µM*.
For COc1cccc(N2CCN(C(=O)Cn3ncc4c(=O)oc5ccccc5c43)CC2)c1 the results were KB-V1 cytotox inactive, D3 ag -9.8 and KB-3-1 tox inactive.
`CCCCCCCCCCCCN1[C@@H](CC(=O)OC)c2cc(F)ccc2S1(=O)=O` gave SW480 rereplic -6.2%, KB-V1 cytotox inactive, D3 ag 9.3, MCF10A rereplic 4.8%, DRD3 antagonist 30.5 and KB-3-1 tox inactive.
COc1ccc(-c2cc(=O)c3cc(C)ccc3[nH]2)cc1 was read as SW480 rereplic 4.9%, KB-V1 cytotox inactive, D3 ag -38.3, MCF10A rereplic 4.4%, DRD3 antagonist -22.4 and KB-3-1 tox inactive.
`COc1cccc(CNC(=O)[C@@H]2CCCN2C(=O)[C@@H]2CCCN2C(=O)c2cccc(OC)c2)c1` gave KB-V1 cytotox inconclusive, D3 ag 3.3, DRD3 antagonist 6.6 and KB-3-1 tox inconclusive.
CC(=O)c1cccc(NC(=O)CSCc2ccc(Br)cc2)c1 was read as SW480 rereplic 0.5%, KB-V1 cytotox 18.4µM*, D3 ag -26.1, MCF10A rereplic -1.2%, DRD3 antagonist 0.0 and KB-3-1 tox inactive.
For CN(C(=O)CSc1nc2c(c(=O)[nH]1)CCCC2)C1CCCCC1 the results were SW480 rereplic -0.7%, KB-V1 cytotox 16.4µM*, D3 ag 0.3, MCF10A rereplic inconclusive, DRD3 antagonist -10.4 and KB-3-1 tox inactive.
`COc1ccc(-c2n[nH]c(C)c2-c2ccc(Cl)cc2)c(O)c1OC` gave SW480 rereplic 5.0%, KB-V1 cytotox inconclusive, D3 ag 5.3, MCF10A rereplic 18.4µM*, DRD3 antagonist 13.5 and KB-3-1 tox inconclusive.
Cc1ccc(CC(=O)NCCN2CCOCC2)cc1 was read as SW480 rereplic 0.2%, KB-V1 cytotox inactive, D3 ag 58.0*, MCF10A rereplic -3.5%, DRD3 antagonist -8.0 and KB-3-1 tox inactive.
Screening Cc1ccc(NS(=O)(=O)c2c(C)[nH]c(C)c2C(=O)N2CCCC2)cc1Cl returned SW480 rereplic -14.1%, KB-V1 cytotox inactive, D3 ag -20.9, MCF10A rereplic -0.7%, DRD3 antagonist -85.8* and KB-3-1 tox inactive.
For CCCCOc1ccc(C2=NC(c3ccccc3)=Nc3ccc(OC)cc3N2)cc1 the results were KB-V1 cytotox inactive, D3 ag -10.5 and KB-3-1 tox inactive.
For COc1cc(NC(=O)C2CCN(S(=O)(=O)c3c(C)noc3/C=C/c3ccccc3F)CC2)cc(OC)c1OC the results were D3 ag 4.4.
Screening CN1C2CCC1/C(=C\c1ccccc1F)C(=O)/C2=C/c1ccccc1F returned SW480 rereplic 11.9%, KB-V1 cytotox 13µM*, D3 ag -7.6, MCF10A rereplic inconclusive, DRD3 antagonist -53.6* and KB-3-1 tox inconclusive.
Cc1ccc2cc(C)c3nnc(SCC(=O)Nc4nc5c(s4)CCCC5)n3c2c1C was read as SW480 rereplic inconclusive, KB-V1 cytotox 18.4µM*, D3 ag -11.9, MCF10A rereplic inconclusive, DRD3 antagonist -11.6 and KB-3-1 tox inactive.
For CCc1cccc(C)c1NC(=O)CN1C(=O)C2(SCC(=O)N2c2cccc(F)c2)c2ccccc21 (stereo not drawn) the results were KB-V1 cytotox inactive, D3 ag -1.9 and KB-3-1 tox inactive.
For CCCCCCCCCCCCCCCC(=O)OC(CC(=O)O)C[N+](C)(C)C (stereo not drawn) the results were SW480 rereplic 0.581µM*, KB-V1 cytotox inactive, D3 ag -22.9, MCF10A rereplic -1.2%, DRD3 antagonist -25.8 and KB-3-1 tox 3.66µM*.
`Cc1cc(C)c(NC2=CC(=O)CC(C)(C)C2)c(C#N)c1` gave SW480 rereplic 0.9%, KB-V1 cytotox 23.1µM*, D3 ag -0.2, MCF10A rereplic 1.2%, DRD3 antagonist -4.4 and KB-3-1 tox inactive.
For CNC(=O)[C@H](Cc1c[nH]c2ccccc12)NC(=O)[C@@H](CC(=O)NO)CC(C)C the results were SW480 rereplic -5.5%, D3 ag 4.2 and MCF10A rereplic 8.4%.
